Laboratory results published in PubChem BioAssay.
Inconclusive results are not listed. The source made the active and inactive calls. Unless noted, no cut-off is given here; in the data, nearly all actives have AC50 up to about 26 µM.

Assays:
[1] = growth inhibition of DIPG glioma cells, dose response, cell-based, SU-DIPG-XVII, MIPE5.0, CellTiter-Glo, qHTS (AID 1347060); conditions: SU-DIPG-XVII viability, CellTiter-Glo ATP luminescence;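 note: cells exposed to compound for 48 hours before viability readout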
[2] = growth inhibition of DIPG glioma cells, dose response, cell-based, SU-DIPG-XIII, MIPE5.0, CellTiter-Glo, qHTS (AID 1347064; cut-off not given, nearly all actives have AC50 up to about 23 µM;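 note: cells exposed to compound for 48 hours before the viability read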); conditions: SU-DIPG-XIII viability, CellTiter-Glo ATP luminescence
[3] = viability loss in pontine glioma line – cell-based, SU-DIPG-XXV, MIPE5.0, CellTiter-Glo, qHTS, dose response (AID 1347065); conditions: CellTiter-Glo ATP luminescence;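 note: cells exposed to compound for 48 hours before ATP readout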
[4] = JHH-DIPG-1 glioma cell viability, MIPE5.0 library, CellTiter-Glo luminescence, qHTS (AID 1347067); conditions: JHH-DIPG-1 glioma viability, CellTiter-Glo ATP luminescence;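 note: cells exposed to compound for 48 hours before readout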

Measured: AC50

O=c1sn(-c2cccc3ccccc23)c(=O)n1Cc1ccccc1
active: [1] 23.5 µM | [2] 13.2 µM | [3] 14.8 µM | [4] 3.72 µM
